{"source": "paper PMC13494018", "binders": {"B1": {"name": "design_603_0b98da89-d791-4423-9b2d-fd1b7292da18_215_dldesign_0_cycle1_af2pred (protein)", "chain": "MTEEEERALVRGAYRAAVEAAKDPANAADYLAKSKALADELIAKGSKKAIASAAFKLEGVAEAAAKDPATAEVAKAANATAKRLNAAL"}, "B2": {"name": "design_603_0b98da89-d791-4423-9b2d-fd1b7292da18_227_dldesign_0_cycle1_af2pred (protein)", "chain": "DKLKEKAEKLKKEVEEEMKKMKKLVKEGKEEEAKAEAKKTKEIAEKAEKAGEEAIEKGDEESKKAGRDALATAERAKQAAKAVIK"}, "B3": {"name": "design_603_0b98da89-d791-4423-9b2d-fd1b7292da18_386_dldesign_0_cycle1_af2pred (protein)", "chain": "EKEEIIKRAKEAAERMKELAKKDPKYAEDAKKGKEVAEKAIEKAKESDKSLASAEALAESLELAVEYLEKKLKE"}, "B4": {"name": "design_603_0b98da89-d791-4423-9b2d-fd1b7292da18_403_dldesign_0_cycle1_af2pred (protein)", "chain": "AAAAEERAAGLAGRARVLEKSGLRLAKLNPEQGELLAEFLREEAEADPIGAPHFRAAADRLLAEVRKYKE"}, "B5": {"name": "design_603_0b98da89-d791-4423-9b2d-fd1b7292da18_450_dldesign_0_cycle1_af2pred (protein)", "chain": "MKKEEELKAKYKKAKELVEEKYKRAKEVVKNGTVEQGLAAAESLLEFGKHAGKSLEKAGDKEGGKEVKELAEKYYKELKEEAEKKA"}, "B6": {"name": "design_603_0b98da89-d791-4423-9b2d-fd1b7292da18_519_dldesign_0_cycle1_af2pred (protein)", "chain": "AAAQEEARKAAERAAKIMRRRGERTGDLEKAEEAAKRVAAALAEGRAAGSAAMAEALEEFAELEYEKRKEEKKKKEEALE"}, "B7": {"name": "design_603_0b98da89-d791-4423-9b2d-fd1b7292da18_572_dldesign_0_cycle1_af2pred (protein)", "chain": "SEKEEYLKKAKEEMEKLKAEILELMKKGNEYLPEASKLMAEMREIGAEAAFYVGPEADELRKKIMGEVLEAAKKYSG"}, "B8": {"name": "design_603_0b98da89-d791-4423-9b2d-fd1b7292da18_573_dldesign_0_cycle1_af2pred (protein)", "chain": "EELLKGAEEIKKKAEEVVKEIKKINPKLGEEAEKELKEAEKEGKKETPAVYIQKMQEALTYAKSLLIKAKKE"}, "B9": {"name": "design_603_0b98da89-d791-4423-9b2d-fd1b7292da18_594_dldesign_0_cycle1_af2pred (protein)", "chain": "SMEEEAKKKLEEVKKEAEKVKKEAEKALKEAKATDKAKGLAAMAKVAAKAHEVRAEGDYYGKYDPEAAKIGKEVMEYVRAKAKEIEA"}, "B10": {"name": "design_603_0b98da89-d791-4423-9b2d-fd1b7292da18_614_dldesign_0_cycle1_af2pred (protein)", "chain": "DEYVKKAKEAIKKAKEYVEEAKKYAEKGDIENAIKSVQKAQEEISAAYFYADQALKLDPEKGKKLKEEAEKVKEELEKVKEYIKAK"}, "B11": {"name": "design_603_0b98da89-d791-4423-9b2d-fd1b7292da18_754_dldesign_0_cycle1_af2pred (protein)", "chain": "NDEEAKQKLAEAAAKLHEAAALAEYEGDEELAKKAREAAKELKAAAADPSLTAEEKAKLAEEAKKKAEEIIKKVEEK"}, "B12": {"name": "design_603_0b98da89-d791-4423-9b2d-fd1b7292da18_768_dldesign_0_cycle1_af2pred (protein)", "chain": "KAFQAYNSSKALADNNVAVAKKLAEKGKLEEAEKAAKEGLERLKARAERLKGDPEAYKAAMKALEEYEKRAKEVVEEGKKAK"}, "B13": {"name": "design_603_0b98da89-d791-4423-9b2d-fd1b7292da18_819_dldesign_0_cycle1_af2pred (protein)", "chain": "SAKEKASAALRAVATAAARDAKKRFPKIDKETANEFQKARMYAADPNEVAKGIEHLKAAAAKLGEIGKEYIAAADKVAALL"}, "B14": {"name": "design_603_0b98da89-d791-4423-9b2d-fd1b7292da18_996_dldesign_0_cycle1_af2pred (protein)", "chain": "SAAEERRKKGLELAEKRYAELEKLAKETEELNPELGKEAKKEAEEAKKYYEKAAEAPDSEVIDYVAKANEKRIKAEKLYKKAK"}, "B15": {"name": "design_603_0b98da89-d791-4423-9b2d-fd1b7292da18_1094_dldesign_0_cycle1_af2pred (protein)", "chain": "GKEEAEKKLKEAKEKVEEMEKKAKEIEENAKELSAEEIEKIAEEMRKEGEEAIKKAEEADPEKGKEIRKKASEAVHKIREAIAEAKA"}, "B16": {"name": "design_603_0b98da89-d791-4423-9b2d-fd1b7292da18_1132_dldesign_0_cycle1_af2pred (protein)", "chain": "EEEASKKAREDADKISKEQKKIKENAKAAKAGTPEEAKAKYEEAKKAAEEIKKIDPDLGTFVLNNIKKWYA"}, "B17": {"name": "design_603_0b98da89-d791-4423-9b2d-fd1b7292da18_1135_dldesign_0_cycle1_af2pred (protein)", "chain": "SEELKELAKAVLEEFSKKVHELYELAAEKDKETSKKIKELAKKAAEYGKKAVEDYLKGEKKEEGEKYKKEAEKYFEEAKKLAE"}, "B18": {"name": "design_603_0b98da89-d791-4423-9b2d-fd1b7292da18_1163_dldesign_0_cycle1_af2pred (protein)", "chain": "MEALKEIKELMKKAEEEAKKLAKSMGVEGAKEGLKVAEKYFSSIFDIAIEKLTPEEAKEALDIANKAAKEIKDYIDKAIAEK"}, "B19": {"name": "design_603_0b98da89-d791-4423-9b2d-fd1b7292da18_1193_dldesign_0_cycle1_af2pred (protein)", "chain": "GEEEKLKELIKKTEELAEGTEKLAKKVSEKYPEFEEELKKAAEEAKKAAEEAKKNPEKAPEQYKKVNEKNFEVQQLRAEGKYKS"}}, "note": "Unmarked numbers belong to inactive results. How the calls were made is not given here.", "data": [{"molecular_target": "VTCN1, Q7Z7D3", "sequence (Q7Z7D3 whole entry)": "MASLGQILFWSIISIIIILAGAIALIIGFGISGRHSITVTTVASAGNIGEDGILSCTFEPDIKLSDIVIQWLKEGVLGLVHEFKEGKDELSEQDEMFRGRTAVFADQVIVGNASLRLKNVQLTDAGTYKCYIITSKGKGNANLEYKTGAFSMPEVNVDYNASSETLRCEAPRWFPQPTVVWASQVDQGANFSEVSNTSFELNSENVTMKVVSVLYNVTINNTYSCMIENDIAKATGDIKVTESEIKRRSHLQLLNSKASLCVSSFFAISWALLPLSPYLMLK", "values": [{"binder": "B1", "binding in a display sort": "not found"}, {"binder": "B2", "binding in a display sort": "not found"}, {"binder": "B3", "binding in a display sort": "not found"}, {"binder": "B4", "binding in a display sort": "not found"}, {"binder": "B5", "binding in a display sort": "not found"}, {"binder": "B6", "binding in a display sort": "not found"}, {"binder": "B7", "binding in a display sort": "not found"}, {"binder": "B8", "binding in a display sort": "not found"}, {"binder": "B9", "binding in a display sort": "not found"}, {"binder": "B10", "binding in a display sort": "not found"}, {"binder": "B11", "binding in a display sort": "not found"}, {"binder": "B12", "binding in a display sort": "not found"}, {"binder": "B13", "binding in a display sort": "not found"}, {"binder": "B14", "binding in a display sort": "not found"}, {"binder": "B15", "binding in a display sort": "not found"}, {"binder": "B16", "binding in a display sort": "not found"}, {"binder": "B17", "binding in a display sort": "not found"}, {"binder": "B18", "binding in a display sort": "not found"}, {"binder": "B19", "binding in a display sort": "not found"}]}]}
